HCV inh: blocks hepatitis C virus. actives 3.4% (n = 340,000). AID 651820. Huh7.5.1 HCVcc-Cre infection, luciferase reporter, 44 h. Potency, µM (titrated, usually from 41.8 µM), usual class: inhibitors
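Seed cells (1,000/well) for 4 h; treat with compound and infect with HCVcc-Cre, moi about 0.5. Incubate 44 h, then detect luciferase activity.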
Pf growth 96h: inhibits malaria parasite growth, 96 h; P. falciparum luciferase reporter growth, 96 h; Potency, µM (titrated, usually from 28.7 µM), hits mostly inhibitors; actives 6.9% (n = 320,000); AID 504834
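Readout is luminescence from an integrated firefly luciferase in P. falciparum. Red cells, 2% hematocrit and 0.05% parasitemia final, were cultured with compound through two parasite generations (96 hours) at 37 C, 5% CO2.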
VACV mCherry inh: vaccinia inhibition (mCherry reporter); Vaccinia virus mCherry reporter infection, fluorescence; Potency, µM (highest dose often 36.5 µM), usual class: inhibitors; actives 0.63% (n = 310,000); AID 720579; calls by dose curve; tested in A549 cells; also: nearly all actives have a fitted effect of over 35% in size
Pf growth 48h: inhibits P. falciparum growth in the first generation, 48 h | Potency, µM (doses to about 28.7 µM), most hits filed as inhibitors | AID 504832 | actives 5.9% (n = 310,000) | P. falciparum luciferase growth in erythrocytes, 48 h
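Firefly luciferase activity from engineered P. falciparum reports growth; inhibitors lower the luminescent signal. Cultures contained 2% hematocrit erythrocytes at 0.1% final parasitemia.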
VACV Venus inh: vaccinia inhibition (Venus reporter); AID 720580; Vaccinia virus Venus reporter expression, fluorescence; actives 0.46% (n = 330,000); Potency, µM (series often up to 36.5 µM), most hits filed as inhibitors; calls by dose curve; tested in A549 cells; also: nearly all actives have a fitted effect of over 30% in size
NS1 inh: inhibitors of influenza NS1 protein function. actives 0.4% (n = 270,000). AID 2326. Potency, µM (highest dose often 46.1 µM); calls by dose curve; also: actives are rising curves; nearly all actives have a fitted effect of over 50% in size
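In this qHTS, NS1 from influenza A is expressed in budding yeast, where it slows growth. Cells are switched from glucose to 2% galactose medium (pH 6.0, -URA), treated with compound, and growth recovery is read at OD600.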
A number is an active result; . = inactive; ? = inconclusive; / = no result shown; [ ] = dose if it differs, or a comment. An excerpt weighted towards active compounds, which were near 11% of everything screened. Unless noted, calls follow the shape of the dose curve; as a rule, active = well fitted inhibition curve with a large enough effect; inconclusive = small, poorly fitted or top-dose-only effect, or another doubt; inactive = no such curve, though single readings can be large or run the other way.

SMILES	HCV inh	Pf growth 96h	VACV mCherry inh	Pf growth 48h	VACV Venus inh	NS1 inh
CC(=O)Nc1ccc(S(=O)(=O)NNC(=O)c2sc(=S)n(C)c2C)cc1	.	.	.	.	.	.
CN1C[C@H](C(=O)N[C@]2(C)O[C@@]3(O)[C@@H]4CCCN4C(=O)[C@H](Cc4ccccc4)N3C2=O)C[C@@H]2c3cccc4[nH]cc(c34)C[C@H]21	/	?	/	7.57µM	/	/
CCOc1cc(/C=C2\SC(=N)N(c3nccs3)C2=O)ccc1OCCN1CCOCC1	.	4.15µM	11.2µM	?	?	.
Cc1cc2ccccc2c(=O)n1CC(=O)NCC(=O)N1CCCC1	.	12µM	/	.	.	.
CCCN=C(Nc1ccc(Cl)cc1)c1cccnc1	.	.	/	.	/	.
CCc1nnc(NS(=O)(=O)c2ccc(N/C=C\C(=O)c3cccc4ccccc34)cc2)s1	.	9.3µM	.	.	.	.
CC1CCCN(C(=O)c2cc3ccc4cccnc4c3[nH]2)C1 (stereo unspecified)	/	/	.	/	.	/
Cc1ccc(-n2c(N)c(C(N)=O)sc2=S)cc1	.	.	.	/	.	?
COc1ccc(Cn2nnnc2CN(Cc2cc3cccc(C)c3[nH]c2=O)C2CCCC2)cc1	?	.	.	10µM	.	.
COc1ccc(N2CCN(C(=O)CCCOc3cc(=O)n(C)c4ccccc34)CC2)cc1	.	12µM	/	?	/	.
Cc1nc(CSc2nsc(/C=C/N(C)C)c2C#N)cs1	.	9.28µM	.	?	.	/
COc1ccc(Cn2nnnc2CN(Cc2cc3ccc(C)cc3[nH]c2=O)C2CCCC2)cc1	10µM	.[5.75 µM]	.	9.3µM	?	.
Cn1c(N)c(C(=O)COC(=O)/C=C/c2ccccc2)c(=O)n(C)c1=O	.	/	.	/	.	/
Cn1c(O)c(/C=C/C=Nc2ccccc2)c(=O)n(C)c1=S	.	.	.	.	.	.
O=c1n(CC2CO2)c(=O)n(CC2CO2)c(=O)n1CC1CO1 (stereo unspecified)	?	6µM	?	9.5µM	?	/
CCOC(=O)c1cnc(SCC(=O)N2CCC(C(N)=O)CC2)nc1N	.	.	.	.	.	.
Cn1c(SCc2cccc([N+](=O)[O-])c2)nc2ccccc2c1=O	.	10µM	?	5.2µM	?	/
COc1cc(OC)c(OC)cc1CNCCc1cccc(F)c1	.	.	/	/	/	.
C=CCOc1ccccc1CNCc1cccnc1	.	.	/	.	/	.
COc1ccccc1CNS(=O)(=O)c1cc(-c2cc(C)no2)ccc1C	/	/	.	/	.	/
COC(=O)c1sc2nc(-c3ccccc3)nc(N3CCN(C)CC3)c2c1C	.	/	?	3.7µM	.	.
Cc1ccc(S(=O)(=O)CCSC(=N)N)cc1	10µM	.	?	.	?	.
CCN1CCN(CCCNC(=O)C2c3ccccc3C(=O)N(c3ccc(OC)cc3)C2c2ccc(OC)cc2)CC1 (stereo unspecified)	.	.	.	.	.	.
CC1CC(C)CN(CC(O)COCCOc2ccc(Br)cc2)C1 (stereo unspecified)	?	?	.	9.3µM	.	.
O=[N+]([O-])c1ccc(COc2ccc(-c3[nH]ncc3-c3ccc(Cl)cc3)c(O)c2)cc1	?	?	.	2.3µM	?	.
SMILES	HCV inh	Pf growth 96h	VACV mCherry inh	Pf growth 48h	VACV Venus inh	NS1 inh
COc1ccc(C(=O)/C=C/c2ccccc2)c(O)c1	?	.	.	.	.	.
CC(=O)N1CCN(c2nnc(-c3ccc(C)cc3)c3ccccc23)CC1	.	?	.	?	.	.
Cc1ccc(Cl)cc1N(CC(=O)Nc1cccc(N(C)S(C)(=O)=O)c1)S(C)(=O)=O	.	.	.	.	.	.
S=c1sc2c(N3CCN(Cc4ccccc4)CC3)ncnc2n1-c1ccccc1	.	?	/	/	.	.
C/C(=N\NC(=O)c1ccc(CN2CCOCC2)cc1)c1cccc([N+](=O)[O-])c1	?	?	/	.	/	.
COc1ccc(CNC(=O)CCSCc2cccc(Cl)c2)cc1	.	.	.	.	.	.
CN1/C(=C\C=C2C(=O)NC(=S)NC2=O)C(C)(C)c2ccccc21	.	.	.	.	.	/
CCN(CC)S(=O)(=O)c1ccc2oc(C(=O)N3CCOCC3)c(C)c2c1	.	?	.	.	.	.
CNc1c([N+](=O)[O-])cnn1-c1ccccc1F	.	.	.	.	.	.
Cc1cc(C(=O)CSc2nc3ccccc3c(=O)n2C)c(C)n1Cc1ccc2c(c1)OCO2	1.6µM	.	/	.	/	.
CC(C)(C)C(=O)NC1(C(F)(F)F)NC(=O)N(c2ccc(F)cc2)C1=O (stereo unspecified)	.	12µM	.	.	.	.
CC[n+]1c(/C=C2/C=C(C)CC(C)(C)C2)sc2ccc(OC)cc21	?	.	/	0.37µM	.	.
COc1cc2c(cc1OC)C(C)=NC1(CCCCC1)C2	.	.	.	?	.	.
CCCCn1nnc(NC(=S)NC(=O)c2ccc(OCC)c([N+](=O)[O-])c2)n1	.	.	?	.	1.3µM	.
CC(NC(=O)CC(c1ccccc1)c1cc(Cl)ccc1O)c1ccccc1 (stereo unspecified)	?	.	?	?	?	.
Cc1cc(Oc2ccc(C(C)(C)C)cc2)nc(N2CCOCC2)n1	.	10µM	/	/	.	.
O=C(CCCCCn1c(=S)[nH]c2ccc(N3CCOCC3)cc2c1=O)NCc1cccc(Cl)c1	?	.	.	.	.	/
C[C@@]1(CO)[C@H](O)CC[C@@]2(C)[C@H]1CC[C@H]1C[C@@H]3C[C@@]12CC[C@]3(O)CO	.[8.37 µM]	0.59µM	.	0.52µM	.	.
CCOc1ccc2oc(C(=O)N(C)CC(=O)Nc3ccc(OCC)c(OCC)c3)c(C)c2c1	?	12µM	.	?	.	/
CCO[C@@H]1OC(C(=O)N2CCCCCCC2)=C[C@H](C2CCCCC2)[C@H]1CCCO	?	?	.	10µM	.	.
CCc1nnc(NC(=O)C2Cc3ccccc3CN2S(=O)(=O)c2c(C)c(C)cc(C)c2C)s1 (stereo unspecified)	.	/	/	?	/	.
Cc1ccc(Cn2nc(C)c(NC(=O)CCCn3nc([N+](=O)[O-])c(Cl)c3C)c2C)cc1	.	.	.	.	.	.
CCc1ccc(CN2CCC(n3nccc3NC(=O)c3ccccc3OC)CC2)o1	/	/	.	/	.	/
Cn1c(=O)[nH]c(=O)c2c1nc(N1CCCCCC1)n2CCN1CCCCCC1	.	.	/	?	/	.
COc1ccc(OC)c(C(=O)/C=C/c2cccnc2)c1	?	7.38µM	?	?	.	.
SMILES	HCV inh	Pf growth 96h	VACV mCherry inh	Pf growth 48h	VACV Venus inh	NS1 inh
Cc1ccc(NNS(=O)(=O)c2ccc(C)cc2)cc1	.	?	.	.	.	.
CCN(CC)S(=O)(=O)c1cc(C(=O)OCC(=O)c2ccc3c(c2)NC(=O)CO3)ccc1F	.	/	/	?	.	.
CCCCn1c(C)c(C(=O)OCC)c2c(CN3CCOCC3)c(O)ccc21	25µM	/	.	?	.	?
COc1ccc(/C=N/n2c(N)c(S(=O)(=O)c3cccs3)c3nc4ccccc4nc32)cc1OC	.	/	/	2.94µM	/	.
COc1ccccc1/C=C/C(=O)OCC(=O)N1CCCCC1	.	/	.	/	.	/
Cc1cc2c(c(=O)n1-c1ccccc1)C1O[C@](c3ccsc3)(Cc3ccccc31)O2	/	1.7µM	/	?	/	.
COc1ccc(N2CCN(C(=O)CNC(=O)c3nn(-c4ccc(OC)cc4)c(=O)c4ccccc34)CC2)cc1	.	15µM	?	.	.	.

Assay outcomes: PubChem, National Center for Advancing Translational Sciences (NCATS)
